In PubChem BioAssay AID485294 (National Center for Advancing Translational Sciences (NCATS), 2010):
Out of some 370,000 compounds screened, about 150 (0.041%) were called active. Inconclusive results (about 14%) are left out. For the sample, actives were picked, then their nearest neighbours and some compounds at random. Unmarked numbers belong to inactive results. Calls come from the whole dose curve; as a rule, active = well fitted inhibition curve with a large enough effect; inconclusive = small, poorly fitted or top-dose-only effect; inactive = flat fitted curve, though single readings scatter.

molecular target: Beta-lactamase (Escherichia coli (strain K12)) (UniProt P00811); assay: qHTS Inhibitors of AmpC Beta-Lactamase (assay with detergent); details: AmpC hydrolysis of nitrocefin, absorbance 480 nm, 0.01% Triton; series mostly up to 114 µM; activity change, negative = inhibition: at the top concentration; note: nearly all actives have a fitted effect of over 25% in size;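 for activity change, negative = inhibition: 0% = no-compound wells and -100% = no-enzyme wells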
Protocol: NIH Molecular Libraries Probe Production Network [MLPCN] NIH Chemical Genomics Center [NCGC] Assay Provider: Professor Brian Shoichet, UCSF Assay Overview: This aggregation profiling approach exploits the sensitivity of aggregate formation to detergent. Inhibition of b-lactamase is measured in the presence and absence of 0.01% Triton X-100. This particular assay had the prescence of 0.01% Triton X-100. See Pubchem assay "Promiscuous and Specific Inhibitors of AmpC Beta-Lactamase (assay without detergent)" for related screen. Compounds that inhibit only in the absence of detergent are considered likely promiscuous aggregators. A screen of 1,030 compounds was performed in Brian Shoichet's lab in 96-well format. AmpC activity was measured by following the absorbance at 480 nm. Nitrocefin is a chromogenic substrate: while nitrocefin is yellow (lmax 390 nm), the product of its hydrolysis is red (lmax 486 nm, 17,000 M-1). AmpC beta lactamase was provided by Shoichet Lab, UCSF.
Buffer: 20 mM phosphate buffer, pH 7.0 Triton X-100: No Detergent screen: 0.0001%, Detergent screen: 0.01%. Reagents/Controls: Buffer in columns 3 and 4 as negative control (no enzyme). 5.3 nM AmpC in columns 1, 2, 5-48. Titration of UCSF compound 9 control (from 10 mM, then 1:2) pin-transferred to column 2. Column 1 is neutral (100% activity). Assay Steps: Six uL of reagents were dispensed to 1536-well Greiner black clear bottom plates. Compounds and controls (23 nL) were transferred via Kalypsys PinTool. The plates were incubated for 15 min at room temperature, and then 2 uL of 800 uM solution of nitrocefin was added to start the reaction. The plates were immediately transferred to and read every 20 seconds for 4 min on ViewLux (Perkin-Elmer) High-throughput CCD imager using 480 nm absorbance protocol. During dispense, reagent bottles were kept submerged into 4 deg C water bath. Keywords: NIH Roadmap, MLSCN, MLI, MLSMR, qHTS, NCGC, AmpC Beta-Lactamase, Aggregation
Potency is the fitted concentration of half-maximal effect.

Chain of Beta-lactamase (Escherichia coli (strain K12)) (P00811 whole entry, looked up): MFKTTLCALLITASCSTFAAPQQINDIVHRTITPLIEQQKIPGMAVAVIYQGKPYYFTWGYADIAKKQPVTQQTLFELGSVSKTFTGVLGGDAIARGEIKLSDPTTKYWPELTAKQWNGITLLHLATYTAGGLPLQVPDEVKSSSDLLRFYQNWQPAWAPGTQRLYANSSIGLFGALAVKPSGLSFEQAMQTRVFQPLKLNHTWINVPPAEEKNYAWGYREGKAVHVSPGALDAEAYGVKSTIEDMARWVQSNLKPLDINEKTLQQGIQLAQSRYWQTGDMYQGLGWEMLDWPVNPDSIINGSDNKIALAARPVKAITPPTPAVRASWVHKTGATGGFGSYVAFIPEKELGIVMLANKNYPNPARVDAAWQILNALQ

SMILES	activity change, negative = inhibition [%]	Potency
O=C(Cn1cc(SCc2ccccc2)c2ccccc21)N1CCCCC1	-4.92	–
COc1ccc(Cn2ccnc2SCC(=O)Nc2ccc3c(c2)OCO3)cc1	5.64	–
COC(=O)c1cc(NC(=O)c2cnc(SC)nc2-c2ccccc2)cc(C(=O)OC)c1	7.39	–
O=C(O)c1ccc(CSc2nc3cccnc3n2Cc2cccc(F)c2)cc1	0.0903	–
Fc1ccc(CSc2nc(NCc3ccccc3)c3ccccc3n2)cc1	6.25	–
Cc1c(-c2nc(-c3ccc4c(c3)OCO4)no2)nnn1-c1ccc(Br)cc1F	3.22	–
CCN(CC)S(=O)(=O)c1ccc2c(c1)N(CC(=O)NCC(C)c1ccccc1)C(=O)CO2 (stereo not drawn)	18.7	–
O=C(COc1ccccc1)OCc1cc(=O)n2nc(-c3cccs3)sc2n1	-3.28	–
Fc1ccc(C(Nc2ccc(Cl)c(C(F)(F)F)c2)c2nnc(-c3ccccc3)o2)cc1 (stereo not drawn)	5.04	–
COC(=O)C1=C(Nc2ccc(OC)cc2)C=C(C)C(C(=O)OC)C1c1ccc(C)cc1 (stereo not drawn)	-11.6	–
CCOc1cc(CNC(=O)c2sc3ncnc(N(C)C4CCCCC4)c3c2C)ccc1OC	-0.364	–
COc1ccc2c(c1)c(N1CCCC1=O)c(C(=O)Nc1ccccc1C(F)(F)F)n2C	14.7	–
Cc1ccc2cccc(NC(=O)c3ccc(OC(C)C)cc3)c2n1	-6.92	–
CCOc1cc(C2C(C(=O)OC)=C(C)NC3=C2C(=O)c2ccccc23)ccc1O (stereo not drawn)	-0.36	–
CCOC(=O)c1c(NC(=O)c2ccc(S(=O)(=O)N(CC)CC)cc2)sc2c1CCCCC2	-9.3	–
COc1ccc(NC(=O)CCN2CCN(CCO)CC2)cc1	1.07	–
COc1cc2nc(SCc3ccc(F)cc3)n3nc(CCn4c(C)nc5ccccc54)nc3c2cc1OC	3.25	–
COc1ccc2c(c1)c(=O)c(S(=O)(=O)c1ccc(F)cc1)cn2CC(=O)Nc1ccc(C)cc1C	-3.33	–
COc1ccc(Cl)cc1S(=O)(=O)N1CCC(c2ccncc2)CC1	5.01	–
Cc1ccccc1C(=O)Nc1ccccc1NC(=O)c1ccccc1C	0.475	–
COc1ccc(Cl)cc1-n1c(CCC(=O)O)ccc1-c1ccc(C)cc1	3.97	–
CCN(C(=O)c1sc2cc(OC)ccc2c1Cl)c1ccccc1	1.06	–
CCOc1cc(C(=O)NCCc2csc3nc(-c4ccc(C)cc4)nn23)cc(OCC)c1OCC	11.5	–
COc1ccc(-c2nc3nc(C)cc(C)n3c2Nc2c(C)cccc2C)cc1	8.99	–

SMILES	activity change, negative = inhibition [%]	Potency
Cc1ccc(OCCSc2nc(-c3cccs3)nc3cc(=O)[nH]n23)cc1Cl	1.08	–
CCC(=O)N1CCc2cc(Br)cc(S(=O)(=O)Nc3ccc(C)cc3C)c21	4.3	–
Cc1cc(Nc2cccc(C(F)(F)F)c2)nc2ccc(NC(=O)c3ccc(=O)[nH]c3)cc12	1.63	–
COc1ccc(-c2nnc(SCC(=O)Nc3ccccc3C)o2)cc1OC	24.4	–
COc1ccc2c(Sc3ccc(C)cc3)c(C(=O)NC(C)c3ccccc3)[nH]c2c1 (stereo not drawn)	1.51	–
CSc1ccc(C2C(C(=O)Nc3ccccc3)=C(C)Nc3nc4ccccc4n32)cc1 (stereo not drawn)	-0.989	–
CCOc1ccc(NC(=O)CCc2c(C)nn(-c3ccc(N4CCCC4)nn3)c2C)cc1	-8.16	–
Cc1ccc(NC(=O)Cc2ccc(NC(=O)N3CCCCc4ccccc43)cc2)cc1	3.85	–
O=C1OC(NC(=O)c2ccccc2)C(N2CCOCC2)=C1Cl (stereo not drawn)	-0.396	–
Cc1ccc(CNS(=O)(=O)c2ccc(-c3cc(C(F)(F)F)on3)s2)cc1	-0.38	–
O=C(CN1CCCC1)N1CCN(c2ccccc2)CC1	1.31	–
CC1CCCN(c2cc3c(cc2F)c(=O)c(S(=O)(=O)c2cccc(Cl)c2)cn3Cc2ccccc2)C1 (stereo not drawn)	0.274	–
O=C(/C=C/c1ccccc1)Nc1cc(-c2nc3cc(Cl)ccc3o2)ccc1Cl	-2.1	–
Clc1ccc(CSc2nncn3c2cc2occc23)cc1	-10.9	–
CCn1c(C(=O)Nc2cc(Cl)ccc2C)cc2sc(Cl)cc21	16.5	–
O=C(CN1C(=O)COc2ccc(S(=O)(=O)N3CCCCCC3)cc21)N1CCN(c2cccc(C(F)(F)F)c2)CC1	3.1	–
COc1cc(-c2cc3n(C)c(C)c(CCC(=O)Nc4ccc(F)cc4)c(=O)n3n2)cc(OC)c1OC	-3.72	–
CC(=O)N1CCCc2cc(S(=O)(=O)Nc3ccc(Cl)cc3F)ccc21	-0.767	–
CC1=C(c2ccc(C)cc2)S(=O)(=O)NC1=NCCCN1CCN(c2cc(C)ccc2C)CC1	19.9	–
CCS(=O)(=O)N1CCc2cc(C(=O)NCc3ccc(OC)cc3)ccc21	21.8	–
CCn1c2ccccc2c2nnc(N3CCN(c4cc(C)ccc4C)CC3)nc21	21	–
Cc1ccccc1C(=O)OC1OC(=O)C(Cl)=C1Nc1ccccc1 (stereo not drawn)	–	14.1 µM (active)
Cc1nnc(N2CCCC(C(=O)NCCN(C)C)C2)c2nn(-c3ccccc3)c(C)c12 (stereo not drawn)	1.73	–
COc1ccc(NS(=O)(=O)c2ccc(N3CCOCC3)c(NC(=O)c3ccccc3Br)c2)cc1	-2.02	–
